This excerpt belongs to a sample that is enriched for hits.
nsP2pro inh – CHIKV nsP2 protease inhibition, primary qHTS | Q8JUX6 | FRET peptide cleavage, nsP2pro, fluorescence 1 h | Potency, µM (top dose mostly 24.9 µM), for inactives: at the top dose activity change, negative = inhibition, hits mostly inhibitors | actives 1.1% (n = 31,000); further: nearly all actives have a fitted effect of over 60% in size
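Purified recombinant nsP2pro (150 nM final) in 10 mM Tris-HCl pH 8.0 with 0.01% Tween 20 was preincubated 15 min at room temperature with compound (7 concentrations, up to 25 uM). FRET peptide 2 substrate (2.5 uM final) was then added; fluorescence was read after 1 h.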
nsP2 cell sec – secondary cell-based test for CHIKV nsP2 protease inhibitors. shares compounds with nsP2pro inh. cell-based CHIKV nsP2 protease reporter assay. Potency, µM (top dose mostly 51.1 µM), for inactives: at the highest dose activity change, negative = inhibition, actives largely listed as inhibitors. actives 10% (n = 450). AID 1964100; further: nearly all actives have a fitted effect of over 70% in size
NSP2 full ctr – inhibits full-length CHIKV NSP2 enzyme | shares compounds with nsP2pro inh | Full-length CHIKV NSP2 protease enzymatic counterscreen | Potency, µM (highest dose often 50.7 µM), for inactives: at the highest dose activity change, negative = inhibition, most hits filed as inhibitors | actives 39% (n = 410); further: nearly all actives have a fitted effect of over 65% in size
Furin counterscr – selectivity counter-screen for CHIKV nsP2 protease inhibitors: human furin; Recombinant human furin enzymatic counterscreen, fluorogenic substrate; Potency, µM (series often up to 50.6 µM), inactives show at the top dose activity change, negative = inhibition, most hits filed as inhibitors; shares compounds with nsP2pro inh; AID 1964102; actives 6% (n = 410)
NS23 peptide cs – selectivity test for CHIKV nsP2 protease inhibitors: endogenous NS2/3 peptide | AID 1964103 | shares compounds with nsP2pro inh | Purified CHIKV nsP2 protease, endogenous NS2/3 peptide cleavage | Potency, µM (titrated, usually from 51 µM), without a hit: top-dose activity change, negative = inhibition, actives largely listed as inhibitors | actives 34% (n = 410); further: nearly all actives have a fitted effect of over 55% in size
Papain counter – papain protease inhibition, counterscreen for nsP2pro inhibitors; shares compounds with nsP2pro inh; purified papain protease activity, enzymatic inhibition; Potency, µM (series often up to 51 µM), for inactives: top-dose activity change, negative = inhibition, most hits filed as inhibitors; actives 5% (n = 410)
nsP2pro conf qHTS – confirmation of CHIKV nsP2 protease inhibitors; shares compounds with nsP2pro inh; Potency, µM (series often up to 25.5 µM), inactives show at the top dose activity change, negative = inhibition, usual class: inhibitors; CHIKV nsP2 protease enzymatic activity, qHTS; actives 43% (n = 410); further: nearly all actives have a fitted effect of over 75% in size
HCV NS3 4A cs – inhibits HCV NS3/4A protease in an nsP2pro selectivity counterscreen; HCV NS3/4A protease biochemical counterscreen; AID 1964106; actives 20% (n = 410); Potency, µM (series often up to 50.9 µM), most hits filed as inhibitors; shares compounds with nsP2pro inh; further: nearly all actives have a fitted effect of over 55% in size
Starred values were filed as active, the others as inactive; i = inactive; ? = inconclusive; ! = a repeat was not active; [ ] = another dose, or the depositor's remark. The call rests on the fitted dose curve. On the % scale 0 is the no-effect control and ±100 the full control effect; potency means the concentration at half of the fitted maximal effect.

SMILES	nsP2pro inh	others
Cc1cc(C)nc(NC(=S)N2CCN(c3ccc([N+](=O)[O-])c4cccnc34)CC2)c1	4%
CC(=O)c1ccc(N2CCN(S(=O)(=O)c3ccc4c(c3)oc(=O)n4C)CC2)cc1	-5%
Cc1ccc(-c2ccc(CNc3nc(-c4ccccc4C(C)C)ncc3F)cc2)cn1	i
O=C(O)c1ccc(OCCCOc2ccc(C(=O)O)cc2)cc1	3%
CCNC(=O)c1ccc(-c2ccc3ncnc(NCc4nccs4)c3c2)o1	-6%
Cc1ccccc1C1=CCN(C)CC1	-4%
CC1CC2C3CCC4=CC(=O)C=CC4(C)C3(F)C(O)CC2(C)C1(O)C(=O)COC(=O)c1cccc(S(=O)(=O)O)c1 (stereo not drawn)	0%
COc1ccc(C[C@H](C)NC[C@@H](O)c2ccc(O)c(NC=O)c2)cc1	12%
O=C1Nc2ccccc2/C1=C\c1cc(F)c(O)c(F)c1	i
CCCS(=O)(=O)c1ncc(Cl)c(C(=O)N(Cc2ccccc2)Cc2ccco2)n1	5.6µM*	nsP2 cell sec=4.6µM*;NSP2 full ctr=18µM*;Furin counterscr=-13%;NS23 peptide cs=6.5µM*;Papain counter=-1%;nsP2pro conf qHTS=4.5µM*;HCV NS3 4A cs=?
O=C(C1CC1)N1CCC(C(=O)N2CC(Oc3ccc4c(c3)OCO4)C2)CC1	7.9µM*	nsP2 cell sec=7%;NSP2 full ctr=13µM*;Furin counterscr=-9%;NS23 peptide cs=?;Papain counter=-2%;nsP2pro conf qHTS=8µM*;HCV NS3 4A cs=7.3µM*
Cc1cc(S(=O)(=O)Nc2cnccc2C(=O)Nc2nc(-c3ccccc3)cs2)c(C)o1	i
CCCCNC(=O)CN1CCN(c2ccc(NC(=O)c3ccc(OC)cc3)cc2C(=O)O)CC1	4.5µM*	nsP2 cell sec=?;NSP2 full ctr=4.1µM*;Furin counterscr=?;NS23 peptide cs=7.3µM*;Papain counter=-1%;nsP2pro conf qHTS=6.3µM*;HCV NS3 4A cs=1.8µM*
COc1ccc(CNC(=O)c2nc(S(=O)(=O)Cc3ccccc3)ncc2Cl)cc1	6.3µM*!	nsP2 cell sec=3.7µM*!;NSP2 full ctr=16µM*;Furin counterscr=-1%;NS23 peptide cs=8.2µM*;Papain counter=-2%;nsP2pro conf qHTS=5.7µM*;HCV NS3 4A cs=?
Cc1ccc(S(=O)(=O)Nc2ccc(F)cc2C(=O)Nc2nc(-c3ccccc3)cs2)cc1	i
COc1ccc(CNC(=O)C2CN(S(=O)(=O)C3CC3)CC23CCCCC3)cc1 (stereo not drawn)	-2%
C/C=C/C=C/C=C/C(=O)OC1C=C2C(O)OC(=O)[C@]2(O)[C@@]2(C)CCCC(C)(C)[C@H]12 (stereo partly drawn)	17%[10 µM]
O=[N+]([O-])c1cccc(CSc2nc3ncc(Br)cc3[nH]2)c1	0%
Cc1ccc(S(=O)(=O)Nc2ccccc2C(=O)Nc2ccc(-c3ccccc3)nc2)cc1	-15%
O=C(NC1CCCCC1)O[C@@H]1CO[C@H]2[C@@H]1OC[C@@H]2n1nnnc1SCc1ccco1	0.45µM*	nsP2 cell sec=3%;NSP2 full ctr=2.9µM*;Furin counterscr=?;NS23 peptide cs=6.5µM*;Papain counter=-8%;nsP2pro conf qHTS=0.9µM*;HCV NS3 4A cs=?
C=CC1(C)C=C2C(=O)OC(=O)C3=C(CCCC3(C)C)C2(O)CC1 (stereo not drawn)	7%
Cc1ccc(-c2ccc(=O)n(CC(=O)NCCCc3ccco3)n2)cc1	-24%
COC(=O)N(C)Cc1cccc(N2CCN(C(=O)OC(C)(C)C)CC2)c1F	2%
CO[C@@H](Cc1ccc(OCCc2nc(-c3ccccc3)oc2C)c2ccsc12)C(=O)O	9.9µM*	nsP2 cell sec=21%;NSP2 full ctr=0%;Furin counterscr=-6%;NS23 peptide cs=i;Papain counter=?;nsP2pro conf qHTS=?;HCV NS3 4A cs=i
Cc1cccc(-n2cnc3cc(C(=O)N4CCCCCC4)ccc32)c1	-1%
SMILES	nsP2pro inh	others
O=S(=O)(Nc1ccc(O)c2ncccc12)c1ccccc1F	-29%
O=C([C@H](Cc1ccc(O[S+](=O)([O-])c2cccc3cccnc23)cc1)N[S+](=O)([O-])c1cccnc1)N1CCN(c2ccccc2)CC1	2%
Cc1ccnc(NC(=S)N2CCN(c3cccc(C(F)(F)F)c3)C2)c1	4%
C#CCNC(=O)CNC(=O)c1cccc(-c2cc(F)ccc2OC)c1	-4%[39.2 µM]
COC1(CC(C)C)NC(=O)C(O)(Cc2ccccc2)NC1=O (stereo not drawn)	0%
Oc1ccc([C@H]2CNCc3c2ccc(O)c3O)cc1O	3.5µM*	nsP2 cell sec=-21%;NSP2 full ctr=?;Furin counterscr=-12%;NS23 peptide cs=23µM*;Papain counter=-5%;nsP2pro conf qHTS=5µM*;HCV NS3 4A cs=0.58µM*
O=C(c1ccc(Cl)cc1)N(Cc1ccco1)Cc1ccco1	-9%
Cc1ccc(CN(C)c2ncnc3ccc(-c4ccc5c(c4)OCO5)cc23)o1	-6%
Nc1ccc(CNc2ccc([S+](=O)([O-])Nc3nccs3)cc2)c(O)c1	i
COc1cc(OC)cc(-c2onc(C)c2C(=O)NCCC(c2ccccc2)c2ccccc2)c1	1%
Cc1[nH]cnc1C1CCN(c2nc3cccc4c3n2CCC4=O)CC1	-3%
COc1ccc(N2CCN(C(c3ccccc3)c3nnc(-c4ccccc4Cl)o3)CC2)cc1 (stereo not drawn)	?	nsP2 cell sec=?
O=C1Nc2ccccc2/C1=C/c1cc(O)ccc1O	7.9µM*	nsP2 cell sec=?;NSP2 full ctr=?;Furin counterscr=?;NS23 peptide cs=23µM*;Papain counter=-11%;nsP2pro conf qHTS=8µM*;HCV NS3 4A cs=10µM*
COc1ccc(C2CC(=O)N3CN(C4CCCCC4)CSC3=C2C#N)c(OC)c1 (stereo not drawn)	8.9µM*	nsP2 cell sec=-5%;NSP2 full ctr=18µM*;Furin counterscr=-9%;NS23 peptide cs=?;Papain counter=-8%;nsP2pro conf qHTS=?;HCV NS3 4A cs=i
C/C=C/c1ccc(O)c(OC)c1	?	nsP2 cell sec=-5%;NSP2 full ctr=18µM*;Furin counterscr=-11%;NS23 peptide cs=?;Papain counter=-6%;nsP2pro conf qHTS=5µM*;HCV NS3 4A cs=?
O=S1(=O)N=C(Sc2cc(C(F)(F)F)cc(C(F)(F)F)c2)c2ccccc21	-2%
Cc1cc(C)nc(NC(=S)N2CCN(c3ccc4occc4c3)CC2)c1	-5%
CS(=O)(=O)c1ccc(C(=O)OCC(=O)N2CCC(Cc3ccccc3)CC2)cc1[N+](=O)[O-]	-4%

High-throughput results: PubChem BioAssay, National Center for Advancing Translational Sciences (NCATS)
